Data on 20 compounds can be found in PubChem BioAssay (NCI).

Assay [1] can be described thus: NCI Yeast Anticancer Drug Screen. Data for the rad50 strain (AID 155).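 Further: 0% = growth of vehicle-only cultures of the same strain.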 Conditions: S. cerevisiae rad50 strain growth inhibition, hits give high values; at 50.0 µM unless noted. Summed up:
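Compounds were tested on a yeast strain with an engineered DNA damage repair alteration; the reported value is growth inhibition normalised to vehicle treatment.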

Assay [2] in a line: NCI Yeast Anticancer Drug Screen. Data for the mec2-1 strain (AID 157). Conditions: S. cerevisiae mec2-1 strain, hits give high values; at 50.0 µM unless noted. Summed up: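 Growth inhibition is read against vehicle-treated controls after compound exposure of the mec2-1 yeast strain, which is defective in DNA damage repair or cell cycle control.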
Assay [3] can be described thus: NCI Yeast Anticancer Drug Screen. Data for the sgs1 mgt1 strain (AID 161).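 Further: 0% = growth of cultures given vehicle only.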 As to conditions: S. cerevisiae sgs1 mgt1 strain, hits give high values; at 50.0 µM unless noted. The method in brief:
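Yeast cells carrying a defined DNA-repair defect were exposed to test compounds. Growth inhibition was measured relative to vehicle-treated controls.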

A short description of assay [4]: NCI Yeast Anticancer Drug Screen. Data for the cln2 rad14 strain (AID 165).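 Further: 0% = growth equal to vehicle treated cultures.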 As to conditions: S. cerevisiae cln2 rad14 strain, hits give high values; at 50.0 µM unless noted. The method in brief:
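Growth inhibition, relative to vehicle-treated controls, is the read-out. The test organism is a yeast strain with defined genetic alterations, cln2 rad14.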

The nature of assay [5]: NCI Yeast Anticancer Drug Screen. Data for the bub3 strain (AID 167). Conditions: S. cerevisiae bub3 mutant strain, hits give high values; at 50.0 µM unless noted. Summed up: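 Growth of a checkpoint-deficient yeast mutant is measured after compound exposure. Values represent inhibition relative to vehicle.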
Assay [6] in a line: NCI Yeast Anticancer Drug Screen. Data for the mlh1 rad18 strain (AID 175). As to conditions: S. cerevisiae mlh1 rad18 strain growth inhibition, hits give high values; at 50.0 µM unless noted. The method in brief:
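Cells of a genetically altered yeast strain, deficient in DNA damage repair, were treated with compound. Their growth was then compared with that of vehicle-treated cultures to give inhibition.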

“And” between values parts separate entries of the source, which are not always exact repeats. Equal entries are not always repeated. This is part of a sample that, as a whole, favours compounds with a hit. Of some 79,000 tested, about 15% had one in any assay. A number with no mark means an inactive call. The source made the active and inactive calls. No stated cut-off is given here; in the data, active means growth inhibition above about 70%; inactive means the rest.

For the compound `O=C1OC(c2ccccc2)Cc2ccccc21` (stereo not given), the growth inhibition in assay [1] is -20.2%; in assay [2], -10.8%; in assay [3] it was -22.1%; in assay [4], 4.55%; in assay [5] it was 3.15%; in assay [6] it was -9.9%.
As for `CN1CCN(C2c3ccccc3OC(C)(C)C2O)CC1` (stereo not given), the growth inhibition is -23.9% in assay [1]; -14% in assay [2]; -14.8% in assay [3]; -25.8% in assay [4]; -15.7% in assay [5]; 8.8% in assay [6].
For the compound `CC(=O)NCC(=O)c1ccc([N+](=O)[O-])cc1`, the growth inhibition in assay [1] was 16.6% and -14.7%; in assay [2] it was -16.3% and -24.1%; in assay [3], 13% and -0.95%; in assay [4] it was -0.2% and 6.65%; in assay [5], -6.95% and -17.6%; in assay [6] it was 29.8% and -1.7%.
For `Cc1nnc(N)nc1C`, the growth inhibition is 33% in assay [1]; 9.5% in assay [2]; -10.1% in assay [3]; -0.8% in assay [4]; -1.3% in assay [5]; 13.6% in assay [6].
On to `CC(C)C(=O)Nc1nc2nc[nH]c2c(=O)[nH]1`, for which the growth inhibition is 11.6% in assay [1]; -23.6% in assay [2]; 24.9% in assay [3]; 12.8% in assay [4]; -7.95% in assay [5]; -22.9% in assay [6].
`Cc1ccc(N=C2S/C(=C3/CCC=C3N3CCOCC3)N(c3ccc(Cl)cc3)C2=Nc2ccc(C)cc2)cc1`: the growth inhibition in assay [1] was -8.9%; in assay [2], -13.4%; in assay [3], -14.9%; in assay [4] it was -14.6%; in assay [5], -22.4%; in assay [6] it was -28%.
With `COc1ccc(CCNCC(O)CSc2ccc(Cl)cc2)cc1OC` (stereo not given), the growth inhibition in assay [1] was 74.8% (active); in assay [2], 20.4%; in assay [3], 73% (active); in assay [4], 27.9%; in assay [5] it was 22%; in assay [6], 30.6%.
Take `NC(=O)C1OCOC2C(CO)OCOC12` (stereo not given): the growth inhibition in assay [1] is -1.9%; in assay [2], -14.4%; in assay [3], -3%; in assay [4], -52.1%; in assay [5], -7.4%; in assay [6] it was -6.15%.
With `CC1=C(N2CCOCC2)C(N2CCOCC2)C(C)C1=O` (stereo not given), the growth inhibition in assay [1] was 16.8%; in assay [2], -5.25%; in assay [3] it was -4.8%; in assay [4], 13.7%; in assay [5], 9.1%; in assay [6], 3%.
For the compound `COC1OC(COC(=O)NCCCCC(=O)C(F)(F)F)C(O)C(O)C1O` (stereo not given), the growth inhibition in assay [1] is 3.6%; in assay [2], 22.6%; in assay [3] it was -0.5%; in assay [4], 29.9%; in assay [5], 28.2%; in assay [6], 11.6%.
Consider `Cc1cccc2oc3c(c(=O)c12)CC(O)C(C)(C)O3` (stereo not given), for which the growth inhibition was 15.6% in assay [1]; -3.85% in assay [2]; 20.7% in assay [3]; -7.85% in assay [4]; 5.65% in assay [5]; -45% in assay [6].
As for `c1nc2c([nH]1)CCNC2c1ccc(C2NCCc3[nH]cnc32)cc1` (stereo not given), the growth inhibition in assay [1] is 1.65%; in assay [2], -1.65%; in assay [3] it was 1.3%; in assay [4], -38.9%; in assay [5], -14.1%; in assay [6], -2.95%.
Consider `CCC(=O)Oc1ccc(C(=O)c2ccc(OC(=O)CC)cc2)cc1`, for which the growth inhibition is 5.05% in assay [1]; -24.9% in assay [2]; 13.8% in assay [3]; 11.4% in assay [4]; 8.05% in assay [5]; 4.1% in assay [6].
Regarding `CCOc1cccc(C=N)c1O`, the growth inhibition was 35.8% in assay [1]; -0.55% in assay [2]; 51.9% in assay [3]; 36.4% in assay [4]; -1.75% in assay [5]; 46.5% in assay [6].
With `OC(CCN1CC2CCC(CC2)C1)(Cc1ccccc1)c1cccs1` (stereo not given), the growth inhibition in assay [1] is 6.75%; in assay [2], 2.7%; in assay [3] it was 21.1%; in assay [4], 11.2%; in assay [5], 17.1%; in assay [6], 32.5%.
`CN(Cc1ccccc1Cl)C(=O)Nc1cccc(Cl)c1`: the growth inhibition in assay [1] is 61.5%; in assay [2] it was 78% (active); in assay [3] it was 80.7% (active); in assay [4], 80% (active); in assay [5], 86.7% (active); in assay [6], 90.2% (active).
On to `O=Cc1c2cnc(c1O)CSCc1ccc(cc1)CSC2`, for which the growth inhibition is 9.55% in assay [1]; 8.45% in assay [2]; 9.35% in assay [3]; -11.7% in assay [4]; -2.9% in assay [5]; 23.5% in assay [6].
Consider `C[N+]1(CC(=O)c2ccc(Cl)cc2)CCOCC1`, for which the growth inhibition was 20.8% in assay [1]; 7.45% in assay [2]; 10.6% in assay [3]; -20.9% in assay [4]; 6.6% in assay [5]; 28.1% in assay [6].
On to `CC(C)CC(NC=O)C(=O)O` (stereo not given), for which the growth inhibition in assay [1] was 11.2%; in assay [2], 1.85%; in assay [3], -0.4%; in assay [4], 9.45%; in assay [5], -0.3%; in assay [6], 8.35%.
On to `CCCCS(=O)/C=C\S(=O)CCCC` (stereo not given), for which the growth inhibition in assay [1] was -7%; in assay [2] it was 6.3%; in assay [3], 4.75%; in assay [4] it was -16.2%; in assay [5] it was 8.55%; in assay [6], 1.6%.
